# Measurements reported in PMC4336329 (PLoS ONE, 2015).
# The whole screen tested about 310,000 compounds, of which about 14,000 (4.5%) showed an effect of 50% or more. The effect is printed as a negative number. The sample as a whole holds a higher share of strong results than the screen did.
# Target: human ether-à-go-go-related gene (hERG) potassium channel (human, UniProt Q12809)
# Experiment: primary screen, population patch clamp on CHO cells stably expressing hERG; higher = less effect of the substance
# 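Note: peak tail current of the secondary pulse compared with the same well before compound.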
# human ether-à-go-go-related gene (hERG) potassium channel, sequence (Q12809 whole entry, looked up): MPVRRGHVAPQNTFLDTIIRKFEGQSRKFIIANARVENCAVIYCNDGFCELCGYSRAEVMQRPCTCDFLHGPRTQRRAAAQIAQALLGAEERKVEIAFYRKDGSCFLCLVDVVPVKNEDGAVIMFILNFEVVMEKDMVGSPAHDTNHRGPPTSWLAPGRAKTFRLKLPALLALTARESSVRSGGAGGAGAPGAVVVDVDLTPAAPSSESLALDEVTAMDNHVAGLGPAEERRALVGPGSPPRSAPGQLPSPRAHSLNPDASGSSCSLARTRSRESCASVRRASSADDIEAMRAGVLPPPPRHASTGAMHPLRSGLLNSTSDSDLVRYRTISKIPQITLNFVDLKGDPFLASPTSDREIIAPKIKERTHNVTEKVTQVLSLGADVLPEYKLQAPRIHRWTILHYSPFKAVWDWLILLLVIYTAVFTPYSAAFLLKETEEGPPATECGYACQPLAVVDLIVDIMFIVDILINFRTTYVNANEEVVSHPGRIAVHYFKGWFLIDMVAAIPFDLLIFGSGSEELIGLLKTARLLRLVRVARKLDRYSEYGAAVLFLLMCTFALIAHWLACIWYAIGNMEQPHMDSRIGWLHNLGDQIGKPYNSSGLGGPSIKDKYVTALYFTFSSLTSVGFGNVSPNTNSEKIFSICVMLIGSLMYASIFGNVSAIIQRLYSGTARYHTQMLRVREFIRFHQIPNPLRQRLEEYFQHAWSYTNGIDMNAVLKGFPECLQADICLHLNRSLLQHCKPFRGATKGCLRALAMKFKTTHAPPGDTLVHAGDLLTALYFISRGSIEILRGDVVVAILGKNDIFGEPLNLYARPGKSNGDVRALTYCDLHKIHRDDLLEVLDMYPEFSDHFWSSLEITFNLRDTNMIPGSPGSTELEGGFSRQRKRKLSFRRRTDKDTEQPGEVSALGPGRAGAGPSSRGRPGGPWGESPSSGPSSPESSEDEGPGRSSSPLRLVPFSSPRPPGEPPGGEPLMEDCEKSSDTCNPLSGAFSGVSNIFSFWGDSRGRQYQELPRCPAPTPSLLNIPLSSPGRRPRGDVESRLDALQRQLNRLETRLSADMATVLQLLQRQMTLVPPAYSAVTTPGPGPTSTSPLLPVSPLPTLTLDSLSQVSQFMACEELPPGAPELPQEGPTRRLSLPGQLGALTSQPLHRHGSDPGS
row,SMILES,"hERG current change (%, negative = inhibition) at 10uM [%]"
1,CCN1CCN(C(=O)c2nn(-c3ccccc3)c(=O)c3ccccc23)CC1,-2.92
2,c1cncc(-c2nc(NCC3CCCO3)c3ccccc3n2)c1 (stereo not drawn),7.02
3,Brc1ccc(-c2cnc(-c3cccs3)o2)cc1,-3
4,O=C(NCc1cccc(Br)c1)C1CC2Cn3c(nc4ccccc43)C2N1c1ccccc1 (stereo not drawn),-20.5
5,O=c1cccc2n1C[C@@H]1C[C@@H]2CN(CC(O)c2ccc([N+](=O)[O-])cc2)C1 (stereo partly drawn),-49
6,CCN(Cc1ccccc1)S(=O)(=O)c1ccc2c(c1)NC(=O)CS2,-44.5
7,Cc1ccc(C)c(Cn2nnc3c(=O)[nH]c(C4CCCN(C(=O)c5cccs5)C4)nc32)c1 (stereo not drawn),0.859
8,O=C(CCc1ccccc1)Nc1ccnn1C1CCN(Cc2ccc(OCCO)cc2)CC1,-65.3
9,CC(C)N(CC#CC(O)(c1ccccc1)c1ccccc1)CCO,-28.1
10,COc1ccc(/C=C(/NC(=O)c2ccc([N+](=O)[O-])cc2)C(=O)NCCCN(C)C)cc1,-93.4
11,O=C(NCCCN1CCCCC1)c1ccc2c(c1)NC(=O)c1ccccc1S2,-13.7
12,COc1cc2c(cc1OC)[C@H](C)N(C(=O)NCc1ccccc1)CC2,5.78
13,CCOc1ccccc1OCCCC(=O)N(CC)CC(=O)Nc1c(F)cccc1F,-1.78
14,COC(=O)c1ccc(CN2CCN(Cc3ccc(F)cc3)C(CCO)C2)cc1 (stereo not drawn),10.1
15,CC(C)Cn1c(N)c(C(=O)COC(=O)c2cc(C(F)(F)F)nc3ccccc23)c(=O)n(C)c1=O,0.872
16,O=C(NCC(c1cccnc1)N1CCN(c2ccc(F)cc2)CC1)C1CCCCC1 (stereo not drawn),-45.5
17,Cc1cccc(C)c1NC(=S)N(CCCN1CCN(C)CC1)Cc1cccs1,-47.8
18,CC1(c2ccc(OC(F)F)cc2)NC(=O)N(CC(=O)Nc2ccc3c(c2)OCO3)C1=O (stereo not drawn),-36.5
19,O=C(O)C12C3CCCC1C32c1ccccc1 (stereo not drawn),21.7
20,O=C(c1ccc(Cl)c(S(=O)(=O)N2CCCCC2)c1)N1CCN(c2ccccc2)CC1,-26.5
21,CCN(CC)CCCN1C(=O)c2oc3ccccc3c(=O)c2C1c1cc(OC)ccc1OC (stereo not drawn),-13
22,Cc1cc(NC(=O)CSCc2ccc([N+](=O)[O-])cc2)no1,-1.21
23,Cc1ccc2oc(=O)cc(CN3CCOCC3)c2c1,-8.53
24,CCN(CC)CCNc1cc(C)c(C#N)c2nc3ccccc3n12,-20.6

row,SMILES,"hERG current change (%, negative = inhibition) at 10uM [%]"
1,Cc1ccc(S(=O)(=O)N2CCCCC2CCNC(=O)C(=O)NCCc2ccco2)cc1 (stereo not drawn),-33.1
2,CC1Cc2ccccc2N1c1ncnc(N)c1[N+](=O)[O-] (stereo not drawn),-24.2
3,CC(C)(C)[C@@H]1CCC(=O)N(CC[C@H](Sc2ccccc2)c2ccccc2)CC1,17.1
4,c1ccc(N2CCN(Cc3ccnc4ccccc34)CC2)cc1,-0.764
5,CCC(C)(C)n1nnnc1C(c1cccnc1)N1CCCc2ccccc21 (stereo not drawn),-19.6
6,CNCCc1ccc(OC)c(OC)c1,19.4
7,Cn1c(CCN2CCN(c3ccc(F)cc3)CC2)nc2cc(NC(=O)c3ccco3)ccc21,-63.6
8,Nc1c(C=C2C=CC(=O)C=C2)c(=O)nc2sc(CC(=O)N3CCCC3)nn12,8.79
9,O=C(Cc1ccc(-n2c(=O)c3ccccc3n(Cc3ccccc3Cl)c2=O)cc1)NCC1CCCO1 (stereo not drawn),-1.93
10,C=CCn1cc(/C=N\NC(=O)c2cc3c(ccc4ccccc43)o2)c2ccccc21,-4.85
11,CCC1(Cc2ccccc2)NC(=O)c2ccccc2O1 (stereo not drawn),2.36
12,O=C(Nc1ccccc1)N1CCCN(c2ccc(C(F)(F)F)cc2[N+](=O)[O-])CC1,-39.9
13,COc1cccc(N2CCN(C3CC(=O)N(c4ccc(Cl)c(Cl)c4)C3=O)CC2)c1 (stereo not drawn),-0.0262
14,COc1ccc(/C=N/NC(=O)c2ccc(CN3c4cccc5cccc(c45)S3(=O)=O)cc2)cc1,4.03
15,COCCCn1c(=N)c(C(=O)NC2CCCCC2)cc2c(=O)n3ccccc3nc21,-78.8
16,COc1cccc(C(=O)NCC2CCCN(C(=O)c3ccc(C=O)cc3)C2)c1OC (stereo not drawn),0.357
17,CC1CC(C)CN(CC(O)COCc2ccccc2F)C1.Cl (stereo not drawn),-23.4
18,CCOc1ccc(CCNC(=O)C2CCN(c3nnc(-n4cccc4)s3)CC2)cc1OCC,-35.7
19,CCn1nc(C(=O)N2CCN(Cc3ccc4c(c3)OCO4)CC2)c2ccccc2c1=O,-52.1
20,CC(C)(c1ccccc1)c1ccc(OCC(O)CNC2CCN(Cc3ccccc3)CC2)cc1.O=C(O)C(=O)O (stereo not drawn),-72.8
21,Cc1[nH]c(C)c(S(=O)(=O)N2CCN(c3cccc(Cl)c3)CC2)c1C(=O)N1CCCC1,-6.94
22,CCOC(=O)C1(CCOc2ccccc2)CCN(Cc2cnc(C)s2)CC1,-62.4
23,CC1(c2ccccc2)CC(C)(C)N2C(=O)/C(=C3\SC(=S)NC3=O)c3cccc1c32 (stereo not drawn),-0.561
24,Cc1[nH]c2ccccc2c1Cc1nnc(SCC(=O)NCc2ccco2)o1,4.19

row,SMILES,"hERG current change (%, negative = inhibition) at 10uM [%]"
1,COc1cc(C(=O)NCC(c2cccnc2)N2CCN(C)CC2)cc(OC)c1OC (stereo not drawn),12.9
2,COc1ccc(-c2nn(-c3ccccc3)cc2/C=N/NC(=O)c2ccc(Br)o2)cc1,-0.138
3,COc1ccc(S(=O)(=O)N(CC(=O)NC2CC3CCC2C3)c2ccccc2OC)cc1 (stereo not drawn),-25
4,O=C(NCCCN1CCN(c2cccc(Cl)c2)CC1)c1cccc(N2CCCC2=O)c1,-38
5,COC(=O)C(C)Sc1ccc2nnc(-c3cccc(F)c3)n2n1 (stereo not drawn),-58
6,O=C(COC(=O)Cc1ccsc1)NCc1ccccc1,19.6
7,COc1ccc(N(CC(=O)Nc2ccc(C(N)=O)cc2)S(=O)(=O)c2ccc(C)c([N+](=O)[O-])c2)cc1,24
8,COc1ccc(OC)c(CN2CCCCCC2)c1.O=C(O)C(=O)O,15.7
9,O=C(CN1CCOCC1)NCc1ccccc1,17.4
10,COc1ccc(C)cc1S(=O)(=O)N(C)CC(=O)N1CCCC1,13.2
11,CCN1CCN(C(=S)Nc2ccc3nc4n(c(=O)c3c2)CCCCC4)CC1,1.83
12,O=C(NC1CCCCC1)C1CCCN1S(=O)(=O)c1ccc(F)cc1 (stereo not drawn),-0.938
13,CCOC(=O)c1c(NC(=O)C2CCCO2)sc(C(=O)OC(C)(C)C)c1C (stereo not drawn),9.29
14,COc1ccc(CN2C(=O)c3ccccc3C(/C=N\OCc3ccc(C)cc3)C2=O)cc1 (stereo not drawn),8.84
15,COc1ccc(C(=O)N/C(=C\c2cc(OC)c(OC)cc2[N+](=O)[O-])C(=O)NCCO)cc1,17.3
16,Cc1nc2ccccn2c1C(=O)N/N=C/c1ccccc1[N+](=O)[O-],2.26
17,C=CCOc1ccc(CN(C)C(=O)C2CCCO2)cc1 (stereo not drawn),2.34
18,COc1ccc(N2CCN(C(=O)CSc3ncccc3-c3nc4ccccc4[nH]3)CC2)cc1,-53.4
19,CS(=O)(=O)c1ccc(Oc2ccc(-c3nnco3)cc2)c([N+](=O)[O-])c1,-7.35
20,CC(C)c1cc(-c2cc(-c3ccc(Cl)cc3)on2)nc(NC2CCCC2)n1,13.3
21,COc1cc(CO)cc(-c2cc(CO)cc(OC)c2OC)c1OC,10.3
22,O=C(NC1CCN(Cc2ccccc2)CC1)c1cncc(Br)c1,-64.1
23,O=C(CSc1nc2ccccc2c(=O)n1CCCN1CCOCC1)N1CCN(c2ccccc2)CC1,-70.6
24,O=[N+]([O-])c1ccc(C[n+]2c(-c3ccccc3)cc(-c3ccccc3)cc2-c2ccccc2)cc1.[O-][Cl+3]([O-])([O-])[O-],-25.8

row,SMILES,"hERG current change (%, negative = inhibition) at 10uM [%]"
1,O=C(COC(=O)c1cc([N+](=O)[O-])ccc1N1CCOCC1)Nc1ccc(Cl)cc1,-28.2
2,CCn1c(SCC(=O)Nc2nc(C)cs2)nnc1-c1ccco1,-50.8
3,COc1ccc(S(=O)(=O)NC(C)CCc2ccccc2)cc1 (stereo not drawn),-3.49
4,O=C(Nc1ccc(Cl)cc1C(F)(F)F)c1ccccc1,8.81
5,CC1CC(C)CN(C/C=C/c2ccccc2[N+](=O)[O-])C1 (stereo not drawn),-55.9
6,Cc1ccccc1C(=O)c1cccn1CC(=O)N1CCCCC1,10.6
7,Cc1cccc(C(=O)NCCN2CCN(c3ccccc3)CC2)c1.Cl,-37.1
8,CC(=O)C(C)Oc1ccc2c3c(c(=O)oc2c1)CCCC3 (stereo not drawn),-12.8
9,Cc1ccc(OCC(=O)N/N=C\c2ccco2)c(C)c1,-38
10,COc1ccc([C@H]2/C=C\CN(C(=O)CC(C)(C)C)[C@@H](C)C(=O)N2Cc2ccc(F)cc2)cc1,-17.4
11,Cc1ccc(C(=O)c2nocc2C(=O)c2cccs2)cc1,-19.7
12,COc1ccc(OC)c(Nc2cc(-c3ccccc3)nc(N)n2)c1,-55.9
13,Cc1ccc(C(=O)NC(C)c2ccc(-n3ccnc3)cc2)cc1S(=O)(=O)N1CCOCC1 (stereo not drawn),-65.1
14,Cc1[nH]c2ccccc2c1CN1CCC(Cc2ccccc2)CC1.O=C(O)C(=O)O,-67.4
15,Br.N=c1n(CC(=O)c2ccc([N+](=O)[O-])cc2)c2ccccc2n1Cc1ccccc1,-70.1
16,O=[N+]([O-])c1ccc2c(c1)C(N1CCOCC1)/C(=C/COc1ccc(Cl)cc1Cl)O2 (stereo not drawn),-1.06
17,CCc1c(C)nc2ncnn2c1Nc1ccc(C#N)c(Cl)c1,-50.6
18,CCn1ncc(S(=O)(=O)Nc2cccnc2)c1C,5.02
19,COc1ccccc1NC(=O)N1CCN(c2cccc(C(F)(F)F)c2)CC1,-76.6
20,COc1ccc(Nc2nc(N)nc(CSC(=S)N3CCC(C)CC3)n2)cc1,-5.86
21,O=C(NCCCn1ccnc1)C(=O)Nc1ccccc1,11.8
